Where “and” joins values, the source holds several entries; their conditions need not be identical. Identical values can stand only once. Inconclusive results are not listed. Calls of active or inactive are those of the source. The call rests on the fitted dose curve; in most records, active means well fitted curve in the direction sought with a large enough effect; inconclusive means small, poorly fitted or top-dose-only effect, or another doubt; inactive means no such curve, though single readings can be large or run the other way.
biological target: Lysosomal acid glucosylceramidase (Homo sapiens) (UniProt P04062); experiment: qHTS Assay for Inhibitors and Activators of N370S glucocerebrosidase as a Potential Chaperone Treatment of Gaucher Disease: Primary Screen Confirmation; details: N370S glucocerebrosidase enzyme activity, fluorogenic substrate; series mostly up to 54 µM
Description: NIH Chemical Genomics Center [NCGC]
NIH Molecular Libraries Probe Production Centers Network [MLPCN]
Assay Submitter (PI): Wei Zheng
Glucocerebrosidase (GC) catalyzes the hydrolysis of beta-glucocerebroside to glucose and ceramide in lysosomes. Mutations in the glucocerebrosidase gene result in Gaucher disease, an autosomal recessive lysosomal storage disorder. Many of the mutations encountered in patients with Gaucher disease are missense alterations that may cause misfolding, decreased stability and/or mistrafficking of this lysosomal protein. […] These inhibitors include iminosugar analogs and three non-iminosugar inhibitors identified from a previous HTS of 62,000 compounds with the wild type recombinant enzyme. However, the enhancement of enzyme activity by the chaperone action of an enzyme inhibitor must be balanced against the direct inhibition of the enzyme. An enzyme activator could also function as a chaperone by binding to the enzyme and helping to correct its misfolding and mistrafficking. While activators for GC have not yet been identified, they may have better therapeutic potential than inhibitors. Therefore the discovery and development of chemical activators may provide a new strategy for the chaperone therapy.
We have optimized a new assay using N370S mutant GC derived from the spleen of a Gaucher patient. […] In addition, the MLPCN compound library has expanded, which increases the chance of finding new and better probes.
NCGC Assay Protocol Summary:
This is a fluorogenic enzyme assay with 4-methylumbelliferyl-beta-D-glucopyranoside as the substrate and N370S glucocerebrosidase from human spleen homogenate as the enzyme preparation. Upon the hydrolysis of this fluorogenic substrate, the resulting product, […] which can be detected by a standard fluorescence plate reader. Data were normalized to the controls for basal activity (without enzyme) and 100% activity (with enzyme). The AC50 values were determined from concentration-response data modeled with the standard Hill equation.
Assay buffer: 50 mM citric acid (titrated with potassium phosphate to pH 5.0), 100 mM potassium chloride, 10 mM sodium chloride, 1 mM magnesium chloride, 0.01% Tween-20.
1536-well assay protocol:
(1) Add 2 ul/well of spleen homogenate (27 ug final)
(2) Add 23 nL compounds in DMSO solution. The final titration was 0.5 nM to 58 uM.
(3) Add 2 ul of substrate (1 mM final)
(4) Incubate at 37C for 40 min.
(5) Add 2 ul stop solution (1M NaOH and 1M Glycine mixture, pH 10)
(6) Detect the assay plate in a ViewLux plate reader (PerkinElmer) with Ex=365 nm and Em=440nm.
Keywords: Glucocerebrosidase, beta-glucosidase, Gaucher Disease, pharmacological chaperone, chaperone therapy, high throughput screening, glucocerebrosidase inhibitor, MLSMR, MLSCN, NIH Roadmap, qHTS and NCGC
Potency means the concentration at half of the fitted maximal effect.

Chain of Lysosomal acid glucosylceramidase (Homo sapiens) (P04062 whole entry N409S): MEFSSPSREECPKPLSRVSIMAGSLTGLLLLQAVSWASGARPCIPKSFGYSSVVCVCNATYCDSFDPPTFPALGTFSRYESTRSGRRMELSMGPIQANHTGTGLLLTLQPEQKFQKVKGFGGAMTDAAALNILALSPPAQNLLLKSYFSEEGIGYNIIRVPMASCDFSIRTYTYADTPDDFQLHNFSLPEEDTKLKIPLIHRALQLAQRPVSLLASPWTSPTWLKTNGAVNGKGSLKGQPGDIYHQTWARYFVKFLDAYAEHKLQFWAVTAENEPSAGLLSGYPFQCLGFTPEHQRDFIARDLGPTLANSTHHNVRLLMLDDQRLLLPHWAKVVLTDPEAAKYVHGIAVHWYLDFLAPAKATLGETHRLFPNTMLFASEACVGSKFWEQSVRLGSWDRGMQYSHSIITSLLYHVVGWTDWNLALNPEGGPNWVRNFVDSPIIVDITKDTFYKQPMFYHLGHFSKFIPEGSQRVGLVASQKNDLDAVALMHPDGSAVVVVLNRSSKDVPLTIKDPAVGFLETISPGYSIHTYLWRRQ

Row | Compound | Potency
1 | Cc1ccc(S(=O)(=O)N2CCN(c3nc(-n4cnc5ccccc54)nc4ccccc34)CC2)cc1 | inactive
2 | O=S(=O)(c1ccccc1C(F)(F)F)N1CCN(c2nc(-c3cccs3)nc3ccccc23)CC1 | 0.41 µM (active)
3 | Cc1cccc(S(=O)(=O)N2CCN(c3nc(-c4cccs4)nc4ccccc34)CC2)c1 | 2.01 µM (active)
4 | Oc1ccccc1Nc1nc(NCC2CCCO2)c2ccccc2n1 (stereo not given) | inactive
5 | O=S(=O)(c1cccnc1)N1CCN(c2nc(-c3cccs3)nc3ccccc23)CC1 | 3.18 µM (active)
6 | CCN(Cc1ccccc1)c1ccc(Br)cn1 | inactive
7 | CN1CCOc2cc(S(=O)(=O)N3CCN(c4nc(-c5cccs5)nc5ccccc45)CC3)ccc21 | 0.58 µM (active)
8 | Cc1ccc(S(=O)(=O)N(C)CCN(C)c2nc(-c3cccs3)nc3ccccc23)cc1 | 2.25 µM (active)
9 | Cc1cc(C)cc(S(=O)(=O)N2CCN(c3nc(-c4cccs4)nc4ccccc34)CC2)c1 | 1.03 µM (active)
10 | S=C(NCCCc1cnc[nH]1)NCCCN(Cc1ccc(Cl)c(Cl)c1)c1ccccn1 | 7.29 µM (active)
11 | CC(Nc1nc(-c2ccccc2F)nc2ccccc12)c1ccccc1 (stereo not given) | 3.66 µM (active)
12 | O=S(=O)(c1ccc(C(F)(F)F)cc1)N1CCN(c2nc(-c3cccs3)nc3ccccc23)CC1 | 2.53 µM (active)
13 | CC(C)(C)c1cccc(S(=O)(=O)N2CCN(c3nc(-c4cccs4)nc4ccccc34)CC2)c1 | 1.63 µM (active)
14 | O=S(=O)(c1ccccc1C(F)(F)F)N1CCN(c2nc(-c3ccccc3)nc3ccccc23)CC1 | 2.91 µM (active)
15 | Cc1cccc(NC(=S)Nc2cccc(C)n2)n1 | inactive
16 | COc1ccccc1S(=O)(=O)N1CCN(c2nc(-c3cccs3)nc3ccccc23)CC1 | 0.73 µM (active)
17 | CC(=O)c1cccc(S(=O)(=O)N2CCN(c3nc(-c4cccs4)nc4ccccc34)CC2)c1 | 2.25 µM (active)
18 | N#Cc1ccccc1S(=O)(=O)N1CCN(c2nc(-c3cccs3)nc3ccccc23)CC1 | 2.25 µM (active) and 1.13 µM (active)
19 | O=S(=O)(c1ccccc1)N1CCN(c2nc(-c3ccc(F)cc3)nc3cc(Cl)ccc23)CC1 | inactive
20 | CC(=O)c1ccc(S(=O)(=O)N2CCN(c3nc(-c4cccs4)nc4ccccc34)CC2)cc1 | 1.79 µM (active)

Row | Compound | Potency
21 | CC(C)(C)C(=O)OCCNc1nc(-c2cccs2)nc2ccccc12 | 1.46 µM (active)
22 | S=C(NCCCN(Cc1ccc(Cl)c(Cl)c1)c1ccc(Br)cn1)NCCc1cnc[nH]1 | 18.3 µM (active)
23 | Clc1ccc(CN(CCCNc2ncnc(NCCCc3cnc[nH]3)n2)c2ccc(Br)cn2)cc1Cl | 5.66 µM (active)
24 | Cc1cc(NC(=O)CCS(=O)(=O)c2ccc3c(c2)NC(=O)C(C)S3)ccc1Br (stereo not given) | 6.51 µM (active)
25 | O=S(=O)(c1cc(Cl)cc(Cl)c1)N1CCN(c2nc(-c3cccs3)nc3ccccc23)CC1 | 2.53 µM (active)
26 | O=C(Nc1cnn(Cc2ccc(F)cc2)c1)c1cnn2c(C(F)F)cc(-c3ccccc3)nc12 | inactive
27 | Cc1cc2[nH]c(=O)c(=O)[nH]c2cc1S(=O)(=O)N1CCN(c2cccc(C(F)(F)F)c2)CC1 | 5.17 µM (active)
28 | S=C(NCCCc1cnc[nH]1)NCCCN(Cc1ccc(Cl)cc1)c1cc(-c2ccccc2)ccn1 | 5.66 µM (active)
29 | COc1cccc(NC(=O)CSc2nc3c(sc4ccccc43)c(=O)n2CCCN2CCCC2)c1 | inactive
30 | CCCCN(Cc1ccc(Cl)c(Cl)c1)c1ccc(Br)cn1 | inactive
31 | NCCCNc1ccc(Br)cn1 | inactive
32 | O=S(=O)(/C=C/c1ccccc1)N1CCN(c2nc(-c3ccccc3)nc3ccccc23)CC1 | 11.6 µM (active)
33 | Cc1cc(C)cc(N(CC(=O)Nc2ccc(Br)cc2)S(=O)(=O)c2c(C)[nH]c(=O)[nH]c2=O)c1 | 2.06 µM (active)
34 | Cc1ccc(CC(=O)Nc2cccc(C)n2)cc1 | inactive
35 | Cc1ccc(S(=O)(=O)N2CCN(c3nc(C#N)nc4ccccc34)CC2)cc1 | inactive
36 | Cc1cc(C)cc(N(CC(=O)Nc2ccc(C(F)(F)F)cc2)S(=O)(=O)c2c(C)[nH]c(=O)[nH]c2=O)c1 | 2.59 µM (active)
37 | Cc1ccc(S(=O)(=O)N2CCN(c3nc(-c4ccc(C)s4)nc4ccccc34)CC2)cc1 | 3.26 µM (active)
38 | c1ccc(CNc2nc(-c3cccs3)nc3ccccc23)cc1 | 7.13 µM (active) and 5.66 µM (active)
39 | CC(C)(C)C(=O)OCCNc1nc(-c2ccccc2)nc2ccccc12 | 1.42 µM (active)
40 | O=S(=O)(c1ccc(F)cc1F)N1CCN(c2nc(-c3cccs3)nc3ccccc23)CC1 | 1.27 µM (active)
